Compound activity: PubChem BioAssay, National Center for Advancing Translational Sciences (NCATS)
HCV inhibitor: HCV inhibition | Huh7.5.1 HCVcc-Cre infection, luciferase reporter, 44 h | Potency, µM (doses to about 41.8 µM), without a hit: top-dose activity change, negative = inhibition, actives largely listed as inhibitors | 340,000 compounds, 3.4% hits; active = well fitted inhibition curve with a large enough effect; inconclusive = small, poorly fitted or top-dose-only effect, or another doubt; inactive = no such curve, though single readings can be large or run the other way; note: potency is the fitted concentration of half-maximal effect
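A cell-based infection assay in which seeded cells (1,000 per well) receive test compound after 4 h, are inoculated with HCVcc-Cre at approximately 0.5 moi, and are incubated 44 h before luminescence detection.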
HCMV inh: blocks human cytomegalovirus replication; HFF cells, HCMV-luciferase reporter, 72 h; stronger effect = lower value; activity change, negative = inhibition, % at 57.5 µM; 410,000 compounds, 4.5% hits; AID 1259415; in the data active = activity change below about -60%; inconclusive = no clear call, values can overlap the other calls; inactive = above about -39%
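Compounds were evaluated in HFFs infected with an HCMV luciferase reporter virus (MOI 1 PFU/cell). Luciferase in lysates collected 72 h post infection served as the replication measure.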
Marburg entry inh: Marburg virus entry inhibition. Marburg virus pseudotyped entry inhibition, cell reporter. Potency, µM (highest dose often 37.8 µM), for inactives: at the top dose activity change, negative = inhibition, hits mostly inhibitors. 300,000 compounds, 1.8% hits; calls by dose curve; tested in HEK293 cells; note: potency is the fitted concentration of half-maximal effect
FMDV antiviral: foot and mouth disease virus antiviral activity. FMDV antiviral cell-based qHTS. Potency, µM (series often up to 57.9 µM), for inactives: top-dose activity change, negative = inhibition, actives largely listed as inhibitors. 410,000 compounds, 1.2% hits. AID 1159524; calls by dose curve; tested in HEK293T cells; note: read-out not given here; potency is the fitted concentration of half-maximal effect; nearly all actives have a fitted effect of over 45% in size
Lassa entry inh: blocks Lassa virus binding to or entry into cells; 300,000 compounds, 1.2% hits; Potency, µM (titrated, usually from 37.9 µM), inactives show at the highest dose activity change, negative = inhibition, usual class: inhibitors; Lassa virus pseudotype entry inhibition, cell reporter; calls by dose curve; tested in HEK293 cells; note: potency is the fitted concentration of half-maximal effect; nearly all actives have a fitted effect of over 50% in size
* hit, by the source's call; ? = inconclusive; nt = no result given; + = active, no number; ! = a repeat was not active; [ ] = dose if it differs, or a comment. Compounds with a hit are over-represented: about 7.9% of the library has one in this group of screens. % is set by controls: 0 for no effect and ±100 for the full control effect.

SMILES	HCV inhibitor	HCMV inh	Marburg entry inh	FMDV antiviral	Lassa entry inh
O=C(/C=C/c1cccc(Br)c1)NC1CCN(Cc2ccccc2)CC1	?	?	?	?	28%[46.1 µM]
COC(=O)c1c(C)nc2ccccc2c1-c1ccccc1	?	-1	6%	0%	14%
CCOc1cccc(CC(=O)Nc2ccc3nc(N4CCCCC4)cc(C)c3c2)c1OCC	nt	20	nt	-14%	?
Cc1nc2ccccc2c2oc(C(=O)Nc3ccc4c(c3)OCCO4)cc12	13µM*	-31	nt	-28%	nt
COc1ccc(N(CC(=O)N/N=C/c2ccccc2F)S(=O)(=O)c2ccccc2)cc1	?	-77*	?	1%	?
COc1ccc(CN2CCN(C(=O)Cn3c(=O)oc4cc(Cl)ccc43)CC2)c(OC)c1OC	3.5µM*	?	nt	-26%	nt
C=C(C(=O)OCC)C(=O)c1ccccc1	nt	nt	-7%[14.2 µM]	nt	nt
CCn1c(-c2ccccc2F)nc2cc(C(=O)NCc3ccc(C)o3)cc(NC(C)=O)c21	nt	nt	nt	7%	nt
Cc1ccccc1OCc1nc2ccccc2n1Cc1ccccc1Cl	nt	-13	-4%[46.1 µM]	0%	12%[46.1 µM]
CN(Cc1cnc2ccccn12)C(=O)c1cc(NC(=O)c2ccccc2)cc2ncn(C3CCCC3)c12	nt	nt	nt	-8%	nt
O=C1NC(Cc2ccc(O)cc2)c2nc3cc(Cl)ccc3c(=O)n2-c2cc3ccccc3cc21 (centres undefined)	nt	-100*	nt	?	nt
ClC(Cl)(Cl)c1nc2ccccc2n2nncc12	13µM*	-88*	4.5µM*	?	?
Cc1cc(Nc2ccc(F)cc2F)nc(-n2nc(C)cc2C)n1	nt	?	nt	-8%	-8%[46.1 µM]
COC(=O)c1ccc(NC(=O)CN(c2cccc(C(F)(F)F)c2)S(C)(=O)=O)cc1	nt	-3	4%[46.1 µM]	?	-26%[46.1 µM]
Cc1cccc(CNC(=O)c2cnn(-c3nccc(-c4cccs4)n3)c2C2CC2)n1	nt	nt	nt	-8%	nt
COc1ccc(N2C(=O)/C(=C/C=C/c3ccccc3[N+](=O)[O-])C(=O)NC2=S)cc1	22%	0	14%[46.1 µM]	22µM*	-18%
COc1ccccc1NC(=O)Nc1cnccn1	-13%	-15	19%[46.1 µM]	-1%	?
CCc1cccc2c(C(=O)C(NCCCOC)c3ccccc3)c[nH]c12 (centres undefined)	11µM*	8	13µM*	-9%	?
Cc1ccc(C)c(NC(=O)CSc2nc3nccnc3c(=O)n2CCc2c[nH]c3ccccc23)c1	nt	-14	nt	-9%	6%[46.1 µM]
CC(=O)OC[C@H]1O[C@H](CC=NO[C@@H](C)CN2CCCc3nc(C)c(C)cc32)C=C[C@@H]1OC(C)=O	nt	nt	9%[14.2 µM]	nt	nt
COc1cc2c(cc1NC(=O)c1cccc([N+](=O)[O-])c1)oc1ccccc12	?	?	?	13µM*	?
O=C(Nc1ccc(OC(F)(F)F)cc1)N1CCN(c2ccnc3cc(Cl)ccc23)CC1	11µM*	-85*	nt	?	nt
COc1ccc(CN2CCN(C(=O)Cn3nc(C)n4cccc4c3=O)CC2)c(OC)c1OC	-6%	13	7%[46.1 µM]	14%	-11%[46.1 µM]
COc1ccc(OC)c(C(c2nnnn2CCc2ccccc2)N2CCN(c3ccccc3)CC2)c1 (centres undefined)	?	-12	?	18%	10µM*
Cc1c(CC(=O)NCCc2ccccc2F)c(=O)oc2c(C)c3occ(C(C)(C)C)c3cc12	nt	-78*	16%[46.1 µM]	-21%	-3%[46.1 µM]
SMILES	HCV inhibitor	HCMV inh	Marburg entry inh	FMDV antiviral	Lassa entry inh
COc1cccc(N2CCN(c3nc(-c4ccccc4C)cc(=O)[nH]3)CC2)c1	?	-98*	nt	-12%	nt
COc1ccc(C(=O)/C=C/c2ccc(OC)c(O)c2)c(F)c1	14µM*	?	?	0%	-27%
NC(=O)c1ncn([C@@H]2O[C@H](CO)[C@@H](O)[C@H]2O)n1	-24%	103	?	-19%	23µM*!
O=C(Nc1nc2ccccc2[nH]1)c1ccc(Cl)c(S(=O)(=O)N2CCCC2)c1	22µM*	nt	?	?	?
COc1ccc(N(Cc2cccs2)C(=O)c2ccc(C(C)(C)C)cc2)cc1	nt	-9	?	-4%	-2%[46.1 µM]
CCC(=O)N1CCc2cc(S(=O)(=O)NCCC(=O)Nc3ccc(C)cc3C)ccc21	nt	-16	6%[46.1 µM]	-12%	3%[46.1 µM]
CC(=O)c1cn(Cc2ccccc2C#N)c2ccccc12	2.5µM*	-65*	?	?	3.5µM*
CC(C)Oc1ccc(C(=O)NC2CCCCC2)cc1	0%	43	-2%	39%	-20%
O=C1c2cc([N+](=O)[O-])cc3cc([N+](=O)[O-])cc(c23)C(=O)N1c1ccccn1	?	-14	?	13µM*	?
CCOC(=O)C(O)(c1ccc(NC(=S)NC(=O)c2ccc(Cl)cc2Cl)c(C)c1)C(F)(F)F (centres undefined)	?	?	?	?	10µM*
COC(=O)CSc1nc2cc(Cl)ccc2c(=O)n1C1CCCC1	-18%	86	-19%	-21%	-33%
Cc1nn(S(=O)(=O)c2ccc(F)cc2)c(C)c1S(=O)(=O)N1CCCCCC1	nt	20	nt	8%	13%[46.1 µM]
CC(=O)c1cn(Cc2ccccc2F)c2ccccc12	?	-79*	nt	?	nt
Cc1ccc(C)c(NC(=O)C(=O)NCCc2csc3nc(-c4ccccc4C)nn23)c1	nt	-68*	nt	22µM*	11%[46.1 µM]
CCc1cccc2c(C(=O)COC(=O)c3ccccc3)c[nH]c12	?	-9	5%	38%	-4%
CC1=C(C(=O)Nc2ccccc2)C(c2ccccc2Cl)n2ncc(C(=O)Nc3cccc(C)c3)c2N1 (centres undefined)	nt	?	nt	-16%	-4%[46.1 µM]
CC(CCc1ccccc1)NC(=O)CSc1n[nH]c(-c2ccc(F)cc2)n1 (centres undefined)	nt	-65*	nt	?	-29%[46.1 µM]
COC(=O)C(O)(c1ccc(NC(=S)NC(=O)c2ccc(Cl)cc2Cl)cc1)C(F)(F)F (centres undefined)	?	-8	4%	0%	?
COc1cc(CCC(=O)OCC(=O)Nc2sccc2C(N)=O)cc(OC)c1OC	13µM*	-16	-17%[46.1 µM]	18µM*	-30%
COc1cc(C)ccc1OCCCCN1CC(C)OC(C)C1 (centres undefined)	7%	2	?	5%	2%
CC(=O)c1c(C)n(C2CCCCC2)c2ccc(O)cc12	10µM*	-66*	-9%[46.1 µM]	-24%	-4%
COc1ccc(NC(=O)c2cc(-c3ccccc3O)n[nH]2)cc1Cl	-25%	-2	?	7%	-2%[46.1 µM]
Cc1ccc(NC(=O)/C(C#N)=C(\N)C(Cl)(Cl)Cl)nc1	10µM*	nt	-20%[46.1 µM]	-67%	?
CCOc1ccc(CN(CCc2ccc3c(c2)OCO3)Cc2cc(OC)cc(OC)c2)cc1	nt	19	-37%[46.1 µM]	?	-1%[46.1 µM]
Cc1cn(CC(=O)NCCCc2ccccc2)c(=O)[nH]c1=O	2.8µM*	24	nt	-15%	nt
CC(=O)Nc1ccc(C(=O)CCl)cc1	-24%	-2	3%	28µM*	nt
